Laboratory results taken from PubChem BioAssay (NCATS).
Where “and” joins values, the source holds several entries; their conditions need not be identical. Equal values may be shown once. Results filed as inconclusive are left out. Where a call stands in place of a potency, no number is given. Some compounds were tested as several samples or in several runs, with calls that do not always agree. Calls of active or inactive are those of the source. Calls come from the whole dose curve; as a rule, active = well fitted curve in the direction sought with a large enough effect; inconclusive = small, poorly fitted or top-dose-only effect, or another doubt; inactive = no such curve, though single readings can be large; an effect the other way counts as inactive or inconclusive.

Key:
[1] = biological target: Glutathione peroxidase 1 (Homo sapiens) (UniProt P07203); assay: Primary qHTS Assay for Inhibitors of Recombinant Selenoprotein Glutathione Peroxidase 1 (GPX1) (AID 1845191); note: nearly all actives have a fitted effect of over 65% in size
Glutathione peroxidase 1 (Homo sapiens), sequence (P07203 whole entry, looked up): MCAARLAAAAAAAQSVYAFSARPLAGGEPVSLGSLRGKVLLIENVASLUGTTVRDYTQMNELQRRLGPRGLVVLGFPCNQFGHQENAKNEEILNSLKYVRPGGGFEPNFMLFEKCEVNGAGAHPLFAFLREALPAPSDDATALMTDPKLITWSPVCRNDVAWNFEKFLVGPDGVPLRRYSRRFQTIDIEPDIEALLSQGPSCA
How it was run: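 Recombinant GPX1 (10 nM final) was preincubated with compound for 30 min at room temperature, then reacted with 1 mM GSH, 0.5 mM CHP, 0.5 mM NADPH and 100 nM glutathione reductase; NADPH fluorescence (340/450 nm) was read at 0 and 15 min.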

[2] = biological target: Phospholipid hydroperoxide glutathione peroxidase GPX4 (Homo sapiens) (UniProt P36969); assay: Primary qHTS Assay for Inhibitors of Recombinant Selenoprotein Glutathione Peroxidase 4 (GPX4) (AID 1845192); note: nearly all actives have a fitted effect of over 65% in size; note: potency is the fitted concentration of half-maximal effect
Phospholipid hydroperoxide glutathione peroxidase GPX4 (Homo sapiens), sequence (P36969 whole entry, looked up): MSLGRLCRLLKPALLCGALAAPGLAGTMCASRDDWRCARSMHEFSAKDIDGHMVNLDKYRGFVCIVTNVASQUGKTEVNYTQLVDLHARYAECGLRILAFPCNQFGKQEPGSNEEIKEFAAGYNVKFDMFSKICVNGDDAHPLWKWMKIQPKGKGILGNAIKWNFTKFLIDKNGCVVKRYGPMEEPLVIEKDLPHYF
How it was run: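 GR-coupled readout: 100 nM GR, 1 mM GSH, 0.5 mM NADPH; NADPH fluorescence (ex 340/em 450 nm) read at t=0 and after 15 min RT. GPX4 200 nM, preincubated 30 min with compound; substrate 0.5 mM CHP.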

[3] = biological target: Luciferin 4-monooxygenase (Photinus pyralis) (UniProt P08659); assay: Primary firefly luciferase (FLuc) qHTS assay for identification of artifact compounds. (AID 1845220); details: outcome: dose series up to 54.1 µM; note: nearly all actives have a fitted effect of over 60% in size
How it was run: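 In this counter-screen for luciferase artifacts, test compounds met substrate (10 uM each luciferin and ATP) before 10 nM enzyme started the reaction. Light output was measured 5 min later.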

[4] = Primary fluorescence-based thiol-reactive (MSTI) qHTS assay for identification of artifact compounds. (AID 1845221);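 note: series mostly up to about 54 µM; thiol-reactive compounds lower the probe fluorescence signal; nearly all actives have a fitted effect of over 65% in size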
How it was run: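 First, 4 uM MSTI in 2% DMSO/PBS pH 7.4 was dispensed; next, compounds were added; then plates sat 1 h at room temperature without light. Finally, emission at 598 nm was recorded.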

[5] = tested on: Nanoluciferase (engineered Oplophorus gracilirostris luciferase); assay: Primary Nanoluciferase (NLuc) qHTS assay for identification of artifact compounds. (AID 1845222);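 note: NLuc secreted into diluted conditioned medium of S16 cells; series mostly up to about 54 µM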
How it was run: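 Using secreted nanoluciferase in S16 culture medium (0.22 um filtered, 1:55 dilution), compounds were preincubated 15 min at RT. Signal was generated with Nano-Glo reagent (1:100) over 5 min.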

[6] = Primary redox qHTS assay for identification of artifact compounds. (AID 1845223)
How it was run: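 Amplex Red (25 uM) and HRP (250 mU/mL) in HBSS, with compounds for 15 min, then 250 uM DTT for 30 min, room temperature, dark. Fluorescence 525/598 nm read; normalized to DMSO and 10 uM DA3003; Hill fit.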

[7] = biological target: Cytochrome P450 3A4 (Homo sapiens) (UniProt P08684); assay: qHTS for inhibitors of CYP3A4 against the NCATS DSHEA and TCM libraries (AID 1919971);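 note: inhibition lowers luminescence from luciferin made by CYP3A4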
Cytochrome P450 3A4 (Homo sapiens), sequence (P08684 whole entry, looked up): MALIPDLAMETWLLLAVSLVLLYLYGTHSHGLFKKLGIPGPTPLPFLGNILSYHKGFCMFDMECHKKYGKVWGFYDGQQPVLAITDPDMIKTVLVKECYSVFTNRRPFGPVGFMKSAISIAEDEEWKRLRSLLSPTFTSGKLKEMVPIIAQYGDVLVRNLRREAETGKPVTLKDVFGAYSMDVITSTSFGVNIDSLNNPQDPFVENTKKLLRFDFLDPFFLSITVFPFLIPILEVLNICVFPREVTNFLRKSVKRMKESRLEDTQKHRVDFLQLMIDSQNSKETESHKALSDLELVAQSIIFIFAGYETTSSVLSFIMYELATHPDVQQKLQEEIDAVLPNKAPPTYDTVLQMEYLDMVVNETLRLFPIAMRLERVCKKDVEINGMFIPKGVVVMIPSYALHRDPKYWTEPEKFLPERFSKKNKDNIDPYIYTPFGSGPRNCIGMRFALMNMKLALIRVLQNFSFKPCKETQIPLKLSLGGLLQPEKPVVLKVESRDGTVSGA
How it was run: (§1)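 Light output from converted D-luciferin reports remaining CYP activity. Compounds preincubate with enzyme and substrate for 15 min; NADPH regeneration (1x final) runs the reaction for 30-45 min.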

[8] = biological target: Cytochrome P450 2D6 (Homo sapiens) (UniProt P10635); assay: qHTS for inhibitors of CYP2D6 against the NCATS DSHEA and TCM libraries (AID 1919972)
Cytochrome P450 2D6 (Homo sapiens), sequence (P10635 whole entry, looked up): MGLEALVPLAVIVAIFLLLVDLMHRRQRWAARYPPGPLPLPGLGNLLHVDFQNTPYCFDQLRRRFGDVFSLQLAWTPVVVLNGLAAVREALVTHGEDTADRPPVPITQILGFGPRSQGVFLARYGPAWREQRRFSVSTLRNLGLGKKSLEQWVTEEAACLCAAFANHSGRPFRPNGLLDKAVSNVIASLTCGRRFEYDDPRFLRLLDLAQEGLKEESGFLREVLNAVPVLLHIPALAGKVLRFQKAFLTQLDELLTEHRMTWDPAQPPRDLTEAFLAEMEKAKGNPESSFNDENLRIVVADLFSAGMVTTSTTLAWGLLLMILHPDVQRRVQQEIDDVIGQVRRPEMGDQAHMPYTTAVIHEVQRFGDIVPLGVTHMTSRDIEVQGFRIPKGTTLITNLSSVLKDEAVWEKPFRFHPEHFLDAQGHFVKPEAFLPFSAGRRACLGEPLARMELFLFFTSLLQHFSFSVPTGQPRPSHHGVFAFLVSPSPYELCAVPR
How it was run: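 Steps: enzyme plus luciferin substrate dispensed; test substances pinned; 15 min RT; 1x NADPH regenerating solution added, 30–45 min RT protected from light; detection reagent, 30 min RT; luminescence measured. Minus-enzyme wells as background.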

[9] = biological target: Cytochrome P450 2C9 (Homo sapiens) (UniProt P11712); assay: qHTS for inhibitors of CYP2C9 against the NCATS DSHEA and TCM libraries (AID 1919973); note: potency is the fitted concentration of half-maximal effect
Cytochrome P450 2C9 (Homo sapiens), sequence (P11712 whole entry, looked up): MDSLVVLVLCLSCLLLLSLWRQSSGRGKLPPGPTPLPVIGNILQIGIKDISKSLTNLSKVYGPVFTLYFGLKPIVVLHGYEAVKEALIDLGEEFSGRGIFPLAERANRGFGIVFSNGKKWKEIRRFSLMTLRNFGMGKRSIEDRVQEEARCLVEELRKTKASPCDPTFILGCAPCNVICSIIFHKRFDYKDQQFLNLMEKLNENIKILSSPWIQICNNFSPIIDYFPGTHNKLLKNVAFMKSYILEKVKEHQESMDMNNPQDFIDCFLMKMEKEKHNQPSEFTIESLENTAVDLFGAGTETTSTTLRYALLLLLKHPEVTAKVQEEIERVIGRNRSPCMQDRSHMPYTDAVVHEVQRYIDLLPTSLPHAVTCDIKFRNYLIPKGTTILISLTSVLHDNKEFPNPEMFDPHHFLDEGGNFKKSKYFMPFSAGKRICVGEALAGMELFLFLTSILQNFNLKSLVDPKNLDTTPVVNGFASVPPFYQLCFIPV
How it was run: as §1

[10] = biological target: Cytochrome P450 2C19 (Homo sapiens) (UniProt P33261); assay: qHTS for inhibitors of CYP2C19 against the NCATS DSHEA and TCM libraries (AID 1919974);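 note: luminescence from luciferin released by CYP2C19 oxidation of a pro-luciferin substrate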; note: potency is the fitted concentration of half-maximal effect
Cytochrome P450 2C19 (Homo sapiens), sequence (P33261 whole entry, looked up): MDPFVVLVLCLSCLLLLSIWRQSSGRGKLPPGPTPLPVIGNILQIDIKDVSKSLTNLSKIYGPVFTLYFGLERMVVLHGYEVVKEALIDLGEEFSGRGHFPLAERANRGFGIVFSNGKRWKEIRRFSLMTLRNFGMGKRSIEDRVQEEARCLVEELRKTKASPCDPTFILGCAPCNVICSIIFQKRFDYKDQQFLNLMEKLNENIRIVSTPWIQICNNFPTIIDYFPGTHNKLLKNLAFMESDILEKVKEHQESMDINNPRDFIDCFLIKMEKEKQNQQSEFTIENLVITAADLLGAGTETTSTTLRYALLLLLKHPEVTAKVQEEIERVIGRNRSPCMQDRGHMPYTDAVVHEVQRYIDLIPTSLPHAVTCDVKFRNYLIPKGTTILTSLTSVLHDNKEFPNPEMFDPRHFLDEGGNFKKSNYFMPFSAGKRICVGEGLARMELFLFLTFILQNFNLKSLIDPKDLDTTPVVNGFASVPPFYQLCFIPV
How it was run: as §1

C[C@@](Cc1ccc(O)c(O)c1)(NN)C(=O)O
Potency [1]: inactive
Potency [2]: inactive

COc1cc(C)c(/C=C/C(C)=C/C=C/C(C)=C/C(=O)O)c(C)c1C
Potency [1]: inactive
Potency [2]: 16.1 µM (active)

OCCOCCOCCO
Potency [1]: inactive
Potency [2]: inactive

O=P(O)(O)CP(=O)(O)O
Potency [1]: inactive
Potency [2]: inactive

OC[C@H]1O[C@@](CO)(O[C@H]2O[C@H](CO)[C@@H](O)[C@H](O)[C@H]2O)[C@@H](O)[C@@H]1O
Potency [1]: inactive
Potency [2]: inactive

CC(C)(C)C(=O)OCC(=O)[C@H]1CC[C@H]2[C@@H]3CCC4=CC(=O)CC[C@]4(C)[C@H]3CC[C@]12C
Potency [1]: inactive
Potency [2]: inactive

N#Cc1ccc2c(c1)N(CCCN1CCC(O)CC1)c1ccccc1S2
Potency [1]: inactive
Potency [2]: inactive

O=C1CCC(=O)N1CO
Potency [1]: inactive
Potency [2]: inactive

C/C(=C\C(=O)OCCCCCCCCC(=O)O)C[C@@H]1OC[C@H](C[C@@H]2O[C@H]2[C@@H](C)[C@H](C)O)[C@@H](O)[C@H]1O
Potency [1]: inactive
Potency [2]: inactive
outcome [3]: inactive
outcome [4]: inactive
outcome [5]: inactive

CNC(=O)c1c(I)c(C(=O)NCC(=O)Nc2c(I)c(C(=O)O)c(I)c(C(=O)NCCO)c2I)c(I)c(N(C)C(C)=O)c1I
Potency [1]: inactive
Potency [2]: inactive

N[C@@H](Cc1cc(I)c(Oc2ccc(O)c(I)c2)c(I)c1)C(=O)O
Potency [1]: inactive
Potency [2]: inactive and 14.1 µM (active)
outcome [3]: inactive
outcome [4]: inactive
outcome [5]: inactive
outcome [6]: inactive

CC(C)=CCC/C(C)=C/C=C/C(C)=C/C=C/C(C)=C/C=C/C=C(C)/C=C/C=C(C)/C=C/C=C(\C)CCC=C(C)C
Potency [1]: inactive
Potency [2]: inactive
outcome [7]: inactive
outcome [8]: inactive
Potency [9]: inactive
Potency [10]: inactive

CO[C@H]1C[C@@H]2CC[C@@H](C)[C@@](O)(O2)C(=O)C(=O)N2CCCC[C@H]2C(=O)O[C@H]([C@H](C)C[C@@H]2CC[C@@H](OC(=O)C(C)(CO)CO)[C@H](OC)C2)CC(=O)[C@H](C)/C=C(\C)[C@@H](O)[C@@H](OC)C(=O)[C@H](C)C[C@H](C)/C=C/C=C/C=C/1C
Potency [1]: inactive
Potency [2]: inactive
outcome [3]: inactive
outcome [4]: inactive
outcome [5]: inactive
outcome [6]: inactive

CC1CC(OC(=O)C(O)c2ccccc2)CC(C)(C)C1 (centres undefined)
Potency [1]: inactive
Potency [2]: inactive
outcome [3]: inactive
outcome [5]: inactive
outcome [6]: inactive

CC/C=C\C/C=C\C/C=C\C/C=C\C/C=C\C/C=C\CCC(=O)O
Potency [1]: inactive
outcome [7]: inactive
Potency [9]: inactive

CCN(CC)CCOCCOC(=O)C(CC)(CC)c1ccccc1
Potency [1]: inactive
Potency [2]: inactive
outcome [3]: inactive
outcome [4]: inactive
outcome [5]: inactive
outcome [6]: inactive

CCC(Oc1ccccc1)C(=O)N[C@@H]1C(=O)N2[C@@H]1SC(C)(C)[C@@H]2C(=O)O (some centres undefined)
Potency [1]: inactive
Potency [2]: 31.6 µM (active)

CC(C)=CCC/C(C)=C/CC/C(C)=C/CC/C(C)=C/CC1=C(C)C(=O)c2ccccc2C1=O
Potency [1]: inactive
outcome [8]: inactive
Potency [9]: 14.1 µM (active)

CC/C=C\C/C=C\C/C=C\CCCCCCCC(=O)O
Potency [9]: 7.94 µM (active)

COC(=O)[C@@H](N)CS
Potency [2]: 10 µM (active)

O=C(O)Cc1cc(I)c(Oc2ccc(O)c(I)c2)c(I)c1
Potency [1]: inactive
Potency [2]: inactive
outcome [3]: inactive
outcome [4]: inactive

Cc1ncc(C[n+]2csc(CCO)c2C)c(N)n1
Potency [1]: inactive
Potency [2]: inactive
outcome [7]: inactive
outcome [8]: inactive

O=C(O)/C=C/c1ccccc1
Potency [1]: inactive
Potency [2]: inactive
outcome [7]: inactive
outcome [8]: inactive
Potency [9]: inactive
Potency [10]: inactive

Oc1cccc(O)c1O
Potency [10]: inactive

CC/C=C\C/C=C\C/C=C\C/C=C\C/C=C\CCCC(=O)O
Potency [1]: inactive
outcome [7]: inactive
outcome [8]: inactive
Potency [9]: inactive
Potency [10]: inactive

CCCCCCCCCCCC(=O)OCC(O)CO (centres undefined)
Potency [1]: inactive
Potency [2]: inactive
outcome [7]: inactive
outcome [8]: inactive
Potency [9]: inactive

C=C1CC[C@H](O)CC1=C/C=C1\CCC[C@]2(C)[C@@H]([C@H](C)/C=C/[C@H](C)C(C)C)CC[C@@H]12
Potency [1]: inactive
Potency [2]: inactive
outcome [3]: inactive
outcome [5]: inactive
Potency [10]: 12.6 µM (active)

CC[C@H]1OC(=O)C[C@@H](O)[C@H](C)[C@@H](O[C@@H]2O[C@H](C)[C@@H](O[C@H]3C[C@@](C)(O)[C@@H](O)[C@H](C)O3)[C@H](N(C)C)[C@H]2O)[C@@H](CC=O)C[C@@H](C)C(=O)/C=C/C(C)=C/[C@@H]1CO[C@@H]1O[C@H](C)[C@@H](O)[C@@H](OC)[C@H]1OC
Potency [2]: inactive

O=C(O)c1cc(O)c2c(c1)[C@H]([C@H]1c3cc(C(=O)O)cc(O)c3C(=O)c3c(O[C@@H]4O[C@H](CO)[C@@H](O)[C@H](O)[C@H]4O)cccc31)c1cccc(O[C@@H]3O[C@H](CO)[C@@H](O)[C@H](O)[C@H]3O)c1C2=O
Potency [2]: 1.12 µM (active)
